Residue numbers refer to the chain shown, from its start.
How the values were obtained:
Assay in all cases: PBM; 200 nM protein, PBS
Settings in all cases: dsDNA, one strand shown
NKX2-5 [1] = molecular target: NKX2-5 (Homo sapiens, UniProt P52952 125-210, R139K)
NKX2-4 [2] = molecular target: T1, NKX2-4 (Homo sapiens, UniProt Q9H2Z4 175-261, P217L)
T1 sequence: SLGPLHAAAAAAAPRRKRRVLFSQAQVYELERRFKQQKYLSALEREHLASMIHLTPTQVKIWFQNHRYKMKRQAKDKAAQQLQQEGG

NKX2-4 [3] = molecular target: T2, NKX2-4 (Homo sapiens, UniProt Q9H2Z4 175-261, T231S)
T2 sequence: T1 sequence with L43P, T57S

NKX2-4 [4] = molecular target: T3, NKX2-4 (Homo sapiens, UniProt Q9H2Z4 175-261)
T3 sequence: T1 sequence with L43P

NKX2-6 [5] = molecular target: T4, NKX2-6 (Homo sapiens, UniProt A6NCS4 118-204, R150C)
T4 sequence: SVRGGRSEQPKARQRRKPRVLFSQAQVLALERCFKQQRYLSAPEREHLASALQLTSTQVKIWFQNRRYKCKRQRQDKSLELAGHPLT

NKX2-6 [6] = molecular target: T5, NKX2-6 (Homo sapiens, UniProt A6NCS4 118-204)
T5 sequence: T4 sequence with C33R

NKX2-4 [7] = molecular target: T6, NKX2-4 (Homo sapiens, UniProt Q9H2Z4 175-261, R246Q)
T6 sequence: T1 sequence with L43P, R72Q

NKX2-6 [8] = molecular target: T7, NKX2-6 (Homo sapiens, UniProt A6NCS4 118-204, F151L)
T7 sequence: T4 sequence with C33R, F34L

NKX3-2 [9] = molecular target: NKX3-2 (Homo sapiens, UniProt P78367 192-278, P234S)
NKX3-2 (Homo sapiens, UniProt P78367 192-278, P234S), sequence (P78367 192-278 P234S): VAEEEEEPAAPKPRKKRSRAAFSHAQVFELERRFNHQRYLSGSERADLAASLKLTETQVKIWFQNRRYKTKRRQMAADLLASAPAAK

NKX2-5 [10] = molecular target: NKX2-5 (Homo sapiens, UniProt P52952 125-210)
NKX2-5 (Homo sapiens, UniProt P52952 125-210), sequence (P52952 125-210): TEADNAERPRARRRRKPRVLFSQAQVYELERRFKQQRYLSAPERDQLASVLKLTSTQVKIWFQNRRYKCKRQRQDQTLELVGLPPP

NKX3-2 [11] = molecular target: NKX3-2 (Homo sapiens, UniProt P78367 192-278)
NKX3-2 (Homo sapiens, UniProt P78367 192-278), sequence (P78367 192-278): as the sequence (P78367 192-278 P234S) above, with S43P counted along it

NKX2-5 (Homo sapiens, UniProt P52952 125-210, R139K), sequence (P52952 125-210 R139K): as the sequence (P52952 125-210) above, with R15K counted along it

Sequence | binding signal (NKX2-5 [1]) | binding signal (NKX2-4 [2]) | binding signal (NKX2-4 [3]) | binding signal (NKX2-4 [4]) | binding signal (NKX2-6 [5]) | binding signal (NKX2-6 [6]) | binding signal (NKX2-4 [7]) | binding signal (NKX2-6 [8]) | binding signal (NKX3-2 [9]) | binding signal (NKX2-5 [10]) | binding signal (NKX3-2 [11])
GGTACTTA | 13.1 upbm affinity estimate (log intensity, higher = more binding, comparable within an allelic series) | 12.6 upbm affinity estimate (log intensity, higher = more binding, comparable within an allelic series) | 13 upbm affinity estimate (log intensity, higher = more binding, comparable within an allelic series) | 12.5 upbm affinity estimate (log intensity, higher = more binding, comparable within an allelic series) | 12 upbm affinity estimate (log intensity, higher = more binding, comparable within an allelic series) | 13.8 upbm affinity estimate (log intensity, higher = more binding, comparable within an allelic series) | 13.1 upbm affinity estimate (log intensity, higher = more binding, comparable within an allelic series) | 11 upbm affinity estimate (log intensity, higher = more binding, comparable within an allelic series) | 12.8 upbm affinity estimate (log intensity, higher = more binding, comparable within an allelic series) | 12.9 upbm affinity estimate (log intensity, higher = more binding, comparable within an allelic series) | 12.8 upbm affinity estimate (log intensity, higher = more binding, comparable within an allelic series)
AGTACTTA | 12.9 upbm affinity estimate (log intensity, higher = more binding, comparable within an allelic series) | 12.6 upbm affinity estimate (log intensity, higher = more binding, comparable within an allelic series) | 13.1 upbm affinity estimate (log intensity, higher = more binding, comparable within an allelic series) | 12.5 upbm affinity estimate (log intensity, higher = more binding, comparable within an allelic series) | 12 upbm affinity estimate (log intensity, higher = more binding, comparable within an allelic series) | 13.8 upbm affinity estimate (log intensity, higher = more binding, comparable within an allelic series) | 13.1 upbm affinity estimate (log intensity, higher = more binding, comparable within an allelic series) | 11.2 upbm affinity estimate (log intensity, higher = more binding, comparable within an allelic series) | 12.6 upbm affinity estimate (log intensity, higher = more binding, comparable within an allelic series) | 12.8 upbm affinity estimate (log intensity, higher = more binding, comparable within an allelic series) | 12.7 upbm affinity estimate (log intensity, higher = more binding, comparable within an allelic series)
AAGTGGTA | 12.5 upbm affinity estimate (log intensity, higher = more binding, comparable within an allelic series) | 12.4 upbm affinity estimate (log intensity, higher = more binding, comparable within an allelic series) | 12.9 upbm affinity estimate (log intensity, higher = more binding, comparable within an allelic series) | 12.3 upbm affinity estimate (log intensity, higher = more binding, comparable within an allelic series) | 11.9 upbm affinity estimate (log intensity, higher = more binding, comparable within an allelic series) | 13.4 upbm affinity estimate (log intensity, higher = more binding, comparable within an allelic series) | 12.9 upbm affinity estimate (log intensity, higher = more binding, comparable within an allelic series) | 10.7 upbm affinity estimate (log intensity, higher = more binding, comparable within an allelic series) | 12.8 upbm affinity estimate (log intensity, higher = more binding, comparable within an allelic series) | 12.5 upbm affinity estimate (log intensity, higher = more binding, comparable within an allelic series) | 12.9 upbm affinity estimate (log intensity, higher = more binding, comparable within an allelic series)
AAGTGGCT | 12.5 upbm affinity estimate (log intensity, higher = more binding, comparable within an allelic series) | 12.5 upbm affinity estimate (log intensity, higher = more binding, comparable within an allelic series) | 12.9 upbm affinity estimate (log intensity, higher = more binding, comparable within an allelic series) | 12.4 upbm affinity estimate (log intensity, higher = more binding, comparable within an allelic series) | 11.8 upbm affinity estimate (log intensity, higher = more binding, comparable within an allelic series) | 13.4 upbm affinity estimate (log intensity, higher = more binding, comparable within an allelic series) | 13 upbm affinity estimate (log intensity, higher = more binding, comparable within an allelic series) | 10.6 upbm affinity estimate (log intensity, higher = more binding, comparable within an allelic series) | 12.8 upbm affinity estimate (log intensity, higher = more binding, comparable within an allelic series) | 12.4 upbm affinity estimate (log intensity, higher = more binding, comparable within an allelic series) | 12.9 upbm affinity estimate (log intensity, higher = more binding, comparable within an allelic series)
TAAGTGGA | 13.2 upbm affinity estimate (log intensity, higher = more binding, comparable within an allelic series) | 12.8 upbm affinity estimate (log intensity, higher = more binding, comparable within an allelic series) | 13.2 upbm affinity estimate (log intensity, higher = more binding, comparable within an allelic series) | 12.6 upbm affinity estimate (log intensity, higher = more binding, comparable within an allelic series) | 12.3 upbm affinity estimate (log intensity, higher = more binding, comparable within an allelic series) | 13.9 upbm affinity estimate (log intensity, higher = more binding, comparable within an allelic series) | 13.3 upbm affinity estimate (log intensity, higher = more binding, comparable within an allelic series) | 11.3 upbm affinity estimate (log intensity, higher = more binding, comparable within an allelic series) | 13.2 upbm affinity estimate (log intensity, higher = more binding, comparable within an allelic series) | 13.1 upbm affinity estimate (log intensity, higher = more binding, comparable within an allelic series) | 13.3 upbm affinity estimate (log intensity, higher = more binding, comparable within an allelic series)
ATAAGTGG | 13.2 upbm affinity estimate (log intensity, higher = more binding, comparable within an allelic series) | 12.8 upbm affinity estimate (log intensity, higher = more binding, comparable within an allelic series) | 13.2 upbm affinity estimate (log intensity, higher = more binding, comparable within an allelic series) | 12.7 upbm affinity estimate (log intensity, higher = more binding, comparable within an allelic series) | 12.4 upbm affinity estimate (log intensity, higher = more binding, comparable within an allelic series) | 13.9 upbm affinity estimate (log intensity, higher = more binding, comparable within an allelic series) | 13.3 upbm affinity estimate (log intensity, higher = more binding, comparable within an allelic series) | 11.4 upbm affinity estimate (log intensity, higher = more binding, comparable within an allelic series) | 13.1 upbm affinity estimate (log intensity, higher = more binding, comparable within an allelic series) | 13.1 upbm affinity estimate (log intensity, higher = more binding, comparable within an allelic series) | 13.1 upbm affinity estimate (log intensity, higher = more binding, comparable within an allelic series)

Source: article PMC11006913
